Screening data (PubChem)
Hits are enriched below; roughly 1.5% of the tested compounds scored in any of these assays.
eLon inh: inhibits E. coli Lon protease; P0A9M0; purified E. coli Lon protease, fluorescence polarization; inhibition, % at 7.94 µM; hit rate 0.42% among 360,000; AID 602123; in the data active = inhibition above about 13%, passing the limit was not always enough;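 also: 0% = enzyme with probe and DMSO and 100% = no enzyme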
GLD-1 RNA inh: GLD-1-TGE RNA interaction inhibition (C. elegans). inhibition, % at 5.96 µM. purified GLD-1 + fluorescein TGE RNA, fluorescence polarization. hit rate 0.44% among 320,000;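 active = percent inhibition above a per-plate cutoff, the plate mean of test compounds plus 3 SD, cut at about 30% in these data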;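 also: 0% = DMSO wells with GLD-1 and probe and 100% = wells lacking GLD-1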
Bcl-xL primary: inhibitors of human Bcl-xL. Q07817. GST-Bcl-xL / FITC-Bim BH3 peptide fluorescence polarization. inhibition, % at 10.9 µM. hit rate 0.7% among 320,000. AID 2129;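 active = inhibition above the mean of all tested compounds plus 3 SD, cutoff set per campaign, cut at about 30% in these data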;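 also: 0% = DMSO wells and 100% = unlabeled Bim-BH3 peptide competitor; inhibitors lower millipolarization by displacing the labeled peptide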
MCL1-BIM inh: disrupts human MCL1 binding to BIM-BH3 peptide | Q07820 | GST-MCL1 / FITC-Bim-BH3 fluorescence polarization | inhibition, % at 10.9 µM | hit rate 0.68% among 320,000 | AID 2057;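 active = inhibition above the mean inhibition of all tested compounds plus 3 SD, set per campaign, cut at about 40% in these data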;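 also: 0% = DMSO wells and 100% = unlabeled Bim-BH3 peptide control; higher means more loss of mP so more displacement of Bim peptide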
EBV gp42 block: EBV gp42 inhibition | Q1HVG2 | Fluorescence polarization binding assay, mP read-out | inhibition, % (tested at 21.74 µM) | hit rate 0.42% among 220,000 | AID 1085; in the data active = inhibition above about 50%
MEX-5 binding: C. elegans MEX-5 TCR-2 RNA binding activity; hit rate 0.38% among 300,000; activity score (negative = inhibition of binding), % at 10 µM; MEX-5/FITC-TCR2 RNA binding, fluorescence polarization; hits give low values;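 active = inhibition past about -25% in most replicates, and total fluorescence under double the plate's negative control median, limit read from the data; inconclusive = replicates evenly split on the limit, or fluorescence at least double controls; inactive = too little inhibition in most replicates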;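 also: 0% = DMSO and -100% = 5 µM competing unlabeled TCR2 RNA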
Target sequence (Q9XUB2 whole entry, looked up): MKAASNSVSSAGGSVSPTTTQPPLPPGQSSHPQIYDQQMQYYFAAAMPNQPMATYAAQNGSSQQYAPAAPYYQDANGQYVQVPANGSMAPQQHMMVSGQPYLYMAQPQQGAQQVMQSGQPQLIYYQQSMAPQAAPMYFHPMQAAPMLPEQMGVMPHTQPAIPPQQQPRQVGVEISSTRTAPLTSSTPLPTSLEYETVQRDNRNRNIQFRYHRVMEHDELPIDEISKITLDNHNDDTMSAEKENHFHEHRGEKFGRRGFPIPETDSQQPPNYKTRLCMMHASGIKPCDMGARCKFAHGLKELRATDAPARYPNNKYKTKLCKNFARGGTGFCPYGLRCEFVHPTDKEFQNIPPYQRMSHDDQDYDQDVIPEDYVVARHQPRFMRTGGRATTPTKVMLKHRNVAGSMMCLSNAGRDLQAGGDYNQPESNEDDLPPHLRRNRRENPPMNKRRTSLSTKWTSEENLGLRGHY
* = called active by the depositor; ? = inconclusive; . = no result shown.

SMILES | eLon inh | GLD-1 RNA inh | Bcl-xL primary | MCL1-BIM inh | EBV gp42 block | MEX-5 binding
O=C(OCc1ccc(F)cc1)c1cc(S(=O)(=O)N2CCCCC2)ccc1N1CCOCC1 | -1.3 | 2.4 | -2.3 | -4.4 | . | 3.6
Cc1ccc2[nH]c3c(c2c1)CN(C(=O)CN1CCN(C(=O)c2ccco2)CC1)CC3 | . | 31.5* | 47.9* | 30.2 | 12.8 | ?
Cc1ccc(C=C2C(=O)c3ccccc3C2=O)s1 | -11.4 | -12.0 | 11.9 | 0.1 | -12.1 | -2.1
Cc1nn(C)c(C)c1S(=O)(=O)N(CC(=O)Nc1ccc2c(c1)OCO2)c1ccc(C(C)C)cc1 | 15.9* | 1.6 | 5.6 | 5.5 | -19.7 | .
CC1=C[C@H]2OC(=O)[C@@H](C)[C@H]2C[C@@H]2[C@H]1C[C@@H](O)[C@@]2(C)O | -1.8 | 114.4* | 0.8 | 3.5 | -7.9 | 0.7
O=C(Nc1ccccc1)Nc1ccccc1 | 1.7 | . | . | . | . | .
NC(=O)c1c(NC(=O)c2ccccc2)sc2c1CCN(Cc1ccccc1)C2 | -168.7 | -120.6 | -40.9 | -75.6 | . | -27.2*
CCCCNC(=O)C(C#N)c1nc2ccccc2nc1N1CCN(Cc2ccc3c(c2)OCO3)CC1 (centres undefined) | -9.1 | . | . | . | . | .
COc1cc2c(cc1NC(=O)CN(C)Cc1cccc(OC)c1OC)oc1ccccc12 | -6.8 | 2.7 | -2.6 | -12.9 | -12.0 | 2.8
O=C1CNC(=S)N1CCc1ccc(O)c(O)c1 | 0.4 | -1.8 | 10.6 | 6.7 | -3.9 | -30.0*
COCCCNC(=O)c1cccc2c(-c3cccc(C(N)=O)c3)coc12 | -3.1 | . | . | . | . | .
Cc1cccc2sc(NNC(=O)c3cc(=O)c4ccccc4o3)nc12 | -9.1 | -8.2 | 3.7 | -13.1 | -14.8 | -79.1*
Cc1cc(=O)n2[nH]c(=O)c(N=Nc3ccccc3)c2[nH]1 | -4.1 | 4.4 | 4.2 | 3.1 | -8.7 | -81.7*
Oc1ccc(C2C=C(c3ccc(F)cc3)Nc3ncnn32)cc1 (centres undefined) | 13.8 | . | . | . | 17.2 | -8.7
O=S1(=O)N[C@@H](Cc2ccccc2)COc2cc(N3CCC[C@H]3CO)ccc21 | -1.1 | . | . | . | . | .
CN(C)c1ccc(CC2C(=O)Nc3ccccc32)cc1 (centres undefined) | 17.0 | 21.4 | 45.8* | 33.7 | -4.0 | -5.9
COC(=O)CCC(=O)OC1(C)C(=O)C2=CN(C(CO)CO)C(c3ccc(OC)cc3)=CC2=C(Br)C1=O (centres undefined) | . | 13.2 | 38.2* | 39.9* | 18.3 | -8.0
CC1(C)CCCN(C(=O)c2coc(=O)c(Br)c2)C1 | -6.3 | . | . | . | 52.0* | -27.6*
CC(=O)Oc1c(Cl)cc(N(C(C)=O)S(=O)(=O)c2ccccc2)c2ccccc12 | -5.5 | 2.8 | 3.2 | 4.3 | . | 2.9
O=C(COC(=O)c1ccc(Cl)cc1O)NCCN1C(=O)CSC1=O | -3.2 | 3.0 | -11.1 | -6.3 | -22.3 | 0.6
CCOc1ccc(/C=c2\sc3nc(-c4ccco4)nn3c2=O)cc1OCC | -0.3 | -6.9 | 14.4 | 28.4 | 47.5 | -30.5*
Cc1cccc(NC(=O)NC(C)C(c2ccccc2)N2CCN(C)CC2)c1 (centres undefined) | 8.3 | 3.4 | 8.4 | 2.2 | -9.6 | -0.8
Cc1ccc(S(=O)(=O)N2CCN(C(=O)c3cccc(-n4cccc4)c3)CC2)cc1 | 5.1 | -5.2 | 8.1 | 16.4 | . | 2.8
CCN(CC)c1ccc(C=N/C(C#N)=C(\N)C#N)cc1 | -19.8 | -22.8 | -4.3 | -21.6 | 32.3 | -109.4*
CCC(=O)Nc1cc(C)c(NC(=O)CCc2ccccc2)cn1 | -9.7 | 36.8* | 48.9* | 43.7* | 24.4 | -25.9*
COCCNc1nc(-c2cc(C)n(CCc3ccc(OC)cc3)c2C)cs1 | -21.5 | -0.9 | 32.6* | 22.0 | 7.5 | -1.9
Nc1c(C(=O)Nc2nccs2)sc2nc(-c3cccs3)cc(C(F)(F)F)c12 | -104.1 | 19.5 | 31.4* | 33.4 | 1.0 | -1.3
Cc1ccccc1NC(=O)COC(=O)c1ccc(C)c(S(=O)(=O)N2CCCCC2)c1 | 2.6 | . | . | . | . | .
CC(OC(=O)c1ccc(Cl)nc1)C(=O)Nc1ccc(S(=O)(=O)N2CCCC2)cc1 (centres undefined) | -4.7 | 10.6 | -6.3 | -1.5 | . | -0.8
CC(C)Cc1nnc(NC(=O)C2CSC3(C)CCC(=O)N23)s1 (centres undefined) | -3.1 | 6.3 | 2.3 | -2.2 | . | 2.0
